{"source": "paper PMC11006913", "data": [{"target": "HOXB9 (Homo sapiens, UniProt P17482 171-250, T197M)", "sequence (P17482 171-250 T197M)": "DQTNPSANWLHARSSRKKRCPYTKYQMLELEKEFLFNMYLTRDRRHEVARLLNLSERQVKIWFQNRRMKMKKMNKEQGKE", "experiment": "PBM; 200 nM protein, PBS", "conditions": "dsDNA, one strand shown", "values": [{"sequence": "ATCGTAAA", "binding signal": "9.78 upbm affinity estimate (log intensity, higher = more binding, comparable within an allelic series)"}, {"sequence": "GTCGTAAA", "binding signal": "9.95 upbm affinity estimate (log intensity, higher = more binding, comparable within an allelic series)"}, {"sequence": "GCTATAAA", "binding signal": "9.72 upbm affinity estimate (log intensity, higher = more binding, comparable within an allelic series)"}, {"sequence": "CTCATAAA", "binding signal": "9.59 upbm affinity estimate (log intensity, higher = more binding, comparable within an allelic series)"}, {"sequence": "CTATTAAA", "binding signal": "9.97 upbm affinity estimate (log intensity, higher = more binding, comparable within an allelic series)"}, {"sequence": "ATAAAACA", "binding signal": "9.83 upbm affinity estimate (log intensity, higher = more binding, comparable within an allelic series)"}, {"sequence": "ACAATAAA", "binding signal": "9.83 upbm affinity estimate (log intensity, higher = more binding, comparable within an allelic series)"}, {"sequence": "ACATAAAA", "binding signal": "9.85 upbm affinity estimate (log intensity, higher = more binding, comparable within an allelic series)"}, {"sequence": "ATCATAAA", "binding signal": "9.69 upbm affinity estimate (log intensity, higher = more binding, comparable within an allelic series)"}, {"sequence": "CTATAAAA", "binding signal": "9.77 upbm affinity estimate (log intensity, higher = more binding, comparable within an allelic series)"}, {"sequence": "CTAATAAA", "binding signal": "9.76 upbm affinity estimate (log intensity, higher = more binding, comparable within an allelic series)"}, {"sequence": "GTTTATTA", "binding signal": "9.87 upbm affinity estimate (log intensity, higher = more binding, comparable within an allelic series)"}, {"sequence": "CCCTCACC", "binding signal": "8.63 upbm affinity estimate (log intensity, higher = more binding, comparable within an allelic series)"}, {"sequence": "CGCCACCG", "binding signal": "8.56 upbm affinity estimate (log intensity, higher = more binding, comparable within an allelic series)"}, {"sequence": "AATAAAAA", "binding signal": "9.88 upbm affinity estimate (log intensity, higher = more binding, comparable within an allelic series)"}, {"sequence": "ATTTTATG", "binding signal": "9.94 upbm affinity estimate (log intensity, higher = more binding, comparable within an allelic series)"}, {"sequence": "GCCATAAA", "binding signal": "9.72 upbm affinity estimate (log intensity, higher = more binding, comparable within an allelic series)"}, {"sequence": "CCTTGCAG", "binding signal": "8.52 upbm affinity estimate (log intensity, higher = more binding, comparable within an allelic series)"}, {"sequence": "GTCATAAA", "binding signal": "9.98 upbm affinity estimate (log intensity, higher = more binding, comparable within an allelic series)"}, {"sequence": "ATCGTTAA", "binding signal": "9.99 upbm affinity estimate (log intensity, higher = more binding, comparable within an allelic series)"}, {"sequence": "CCGCCTGC", "binding signal": "8.29 upbm affinity estimate (log intensity, higher = more binding, comparable within an allelic series)"}, {"sequence": "GTCGTTAA", "binding signal": "10 upbm affinity estimate (log intensity, higher = more binding, comparable within an allelic series)"}, {"sequence": "TCGTAAAA", "binding signal": "9.97 upbm affinity estimate (log intensity, higher = more binding, comparable within an allelic series)"}, {"sequence": "TCATAAAA", "binding signal": "9.93 upbm affinity estimate (log intensity, higher = more binding, comparable within an allelic series)"}, {"sequence": "CTCGTAAA", "binding signal": "9.72 upbm affinity estimate (log intensity, higher = more binding, comparable within an allelic series)"}, {"sequence": "CATTAAAA", "binding signal": "9.91 upbm affinity estimate (log intensity, higher = more binding, comparable within an allelic series)"}, {"sequence": "CCATAAAA", "binding signal": "10 upbm affinity estimate (log intensity, higher = more binding, comparable within an allelic series)"}, {"sequence": "CATTAAAC", "binding signal": "9.93 upbm affinity estimate (log intensity, higher = more binding, comparable within an allelic series)"}, {"sequence": "CATAAAAG", "binding signal": "9.76 upbm affinity estimate (log intensity, higher = more binding, comparable within an allelic series)"}, {"sequence": "AATTTTAT", "binding signal": "9.84 upbm affinity estimate (log intensity, higher = more binding, comparable within an allelic series)"}, {"sequence": "ACCATAAA", "binding signal": "9.6 upbm affinity estimate (log intensity, higher = more binding, comparable within an allelic series)"}, {"sequence": "ATAATAAT", "binding signal": "9.97 upbm affinity estimate (log intensity, higher = more binding, comparable within an allelic series)"}, {"sequence": "ATAATAAA", "binding signal": "9.88 upbm affinity estimate (log intensity, higher = more binding, comparable within an allelic series)"}, {"sequence": "CATAAAAC", "binding signal": "9.89 upbm affinity estimate (log intensity, higher = more binding, comparable within an allelic series)"}, {"sequence": "CCTAGGGC", "binding signal": "8.55 upbm affinity estimate (log intensity, higher = more binding, comparable within an allelic series)"}, {"sequence": "ATTTATGA", "binding signal": "9.81 upbm affinity estimate (log intensity, higher = more binding, comparable within an allelic series)"}, {"sequence": "TCGTTAAA", "binding signal": "9.96 upbm affinity estimate (log intensity, higher = more binding, comparable within an allelic series)"}, {"sequence": "TAATAAAA", "binding signal": "10.1 upbm affinity estimate (log intensity, higher = more binding, comparable within an allelic series)"}, {"sequence": "ACTATAAA", "binding signal": "9.75 upbm affinity estimate (log intensity, higher = more binding, comparable within an allelic series)"}, {"sequence": "CATAAAAA", "binding signal": "9.93 upbm affinity estimate (log intensity, higher = more binding, comparable within an allelic series)"}]}, {"target": "HOXC9 (Homo sapiens, UniProt P31274 178-260, K195R)", "sequence (P31274 178-260 K195R)": "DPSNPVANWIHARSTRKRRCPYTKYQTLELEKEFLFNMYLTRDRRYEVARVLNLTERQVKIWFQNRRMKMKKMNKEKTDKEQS", "experiment": "PBM; 200 nM protein, PBS", "conditions": "dsDNA, one strand shown", "values": [{"sequence": "ATCGTAAA", "binding signal": "12.6 upbm affinity estimate (log intensity, higher = more binding, comparable within an allelic series)"}, {"sequence": "GTCGTAAA", "binding signal": "13.1 upbm affinity estimate (log intensity, higher = more binding, comparable within an allelic series)"}, {"sequence": "GCTATAAA", "binding signal": "12.7 upbm affinity estimate (log intensity, higher = more binding, comparable within an allelic series)"}, {"sequence": "CTCATAAA", "binding signal": "12.6 upbm affinity estimate (log intensity, higher = more binding, comparable within an allelic series)"}, {"sequence": "CTATTAAA", "binding signal": "12.6 upbm affinity estimate (log intensity, higher = more binding, comparable within an allelic series)"}, {"sequence": "ATAAAACA", "binding signal": "12.4 upbm affinity estimate (log intensity, higher = more binding, comparable within an allelic series)"}, {"sequence": "ACAATAAA", "binding signal": "12.6 upbm affinity estimate (log intensity, higher = more binding, comparable within an allelic series)"}, {"sequence": "ACATAAAA", "binding signal": "12.8 upbm affinity estimate (log intensity, higher = more binding, comparable within an allelic series)"}, {"sequence": "ATCATAAA", "binding signal": "12.7 upbm affinity estimate (log intensity, higher = more binding, comparable within an allelic series)"}, {"sequence": "CTATAAAA", "binding signal": "12.8 upbm affinity estimate (log intensity, higher = more binding, comparable within an allelic series)"}, {"sequence": "CTAATAAA", "binding signal": "12.5 upbm affinity estimate (log intensity, higher = more binding, comparable within an allelic series)"}, {"sequence": "GTTTATTA", "binding signal": "12.6 upbm affinity estimate (log intensity, higher = more binding, comparable within an allelic series)"}, {"sequence": "CCCTCACC", "binding signal": "9.5 upbm affinity estimate (log intensity, higher = more binding, comparable within an allelic series)"}, {"sequence": "CGCCACCG", "binding signal": "9.67 upbm affinity estimate (log intensity, higher = more binding, comparable within an allelic series)"}, {"sequence": "AATAAAAA", "binding signal": "12.5 upbm affinity estimate (log intensity, higher = more binding, comparable within an allelic series)"}, {"sequence": "ATTTTATG", "binding signal": "13 upbm affinity estimate (log intensity, higher = more binding, comparable within an allelic series)"}, {"sequence": "GCCATAAA", "binding signal": "12.7 upbm affinity estimate (log intensity, higher = more binding, comparable within an allelic series)"}, {"sequence": "CCTTGCAG", "binding signal": "9.62 upbm affinity estimate (log intensity, higher = more binding, comparable within an allelic series)"}, {"sequence": "GTCATAAA", "binding signal": "13.1 upbm affinity estimate (log intensity, higher = more binding, comparable within an allelic series)"}, {"sequence": "ATCGTTAA", "binding signal": "12.5 upbm affinity estimate (log intensity, higher = more binding, comparable within an allelic series)"}, {"sequence": "CCGCCTGC", "binding signal": "9.62 upbm affinity estimate (log intensity, higher = more binding, comparable within an allelic series)"}, {"sequence": "GTCGTTAA", "binding signal": "12.6 upbm affinity estimate (log intensity, higher = more binding, comparable within an allelic series)"}, {"sequence": "TCGTAAAA", "binding signal": "13.1 upbm affinity estimate (log intensity, higher = more binding, comparable within an allelic series)"}, {"sequence": "TCATAAAA", "binding signal": "13 upbm affinity estimate (log intensity, higher = more binding, comparable within an allelic series)"}, {"sequence": "CTCGTAAA", "binding signal": "12.6 upbm affinity estimate (log intensity, higher = more binding, comparable within an allelic series)"}, {"sequence": "CATTAAAA", "binding signal": "12.6 upbm affinity estimate (log intensity, higher = more binding, comparable within an allelic series)"}, {"sequence": "CCATAAAA", "binding signal": "13.3 upbm affinity estimate (log intensity, higher = more binding, comparable within an allelic series)"}, {"sequence": "CATTAAAC", "binding signal": "12.5 upbm affinity estimate (log intensity, higher = more binding, comparable within an allelic series)"}, {"sequence": "CATAAAAG", "binding signal": "12.6 upbm affinity estimate (log intensity, higher = more binding, comparable within an allelic series)"}, {"sequence": "AATTTTAT", "binding signal": "12.6 upbm affinity estimate (log intensity, higher = more binding, comparable within an allelic series)"}, {"sequence": "ACCATAAA", "binding signal": "12.5 upbm affinity estimate (log intensity, higher = more binding, comparable within an allelic series)"}, {"sequence": "ATAATAAT", "binding signal": "12.6 upbm affinity estimate (log intensity, higher = more binding, comparable within an allelic series)"}, {"sequence": "ATAATAAA", "binding signal": "12.7 upbm affinity estimate (log intensity, higher = more binding, comparable within an allelic series)"}, {"sequence": "CATAAAAC", "binding signal": "12.9 upbm affinity estimate (log intensity, higher = more binding, comparable within an allelic series)"}, {"sequence": "CCTAGGGC", "binding signal": "9.6 upbm affinity estimate (log intensity, higher = more binding, comparable within an allelic series)"}, {"sequence": "ATTTATGA", "binding signal": "12.5 upbm affinity estimate (log intensity, higher = more binding, comparable within an allelic series)"}, {"sequence": "TCGTTAAA", "binding signal": "12.5 upbm affinity estimate (log intensity, higher = more binding, comparable within an allelic series)"}, {"sequence": "TAATAAAA", "binding signal": "13.2 upbm affinity estimate (log intensity, higher = more binding, comparable within an allelic series)"}, {"sequence": "ACTATAAA", "binding signal": "12.4 upbm affinity estimate (log intensity, higher = more binding, comparable within an allelic series)"}, {"sequence": "CATAAAAA", "binding signal": "12.8 upbm affinity estimate (log intensity, higher = more binding, comparable within an allelic series)"}]}, {"target": "HOXC10 (Homo sapiens, UniProt Q9NYD6 254-340)", "sequence (Q9NYD6 254-340)": "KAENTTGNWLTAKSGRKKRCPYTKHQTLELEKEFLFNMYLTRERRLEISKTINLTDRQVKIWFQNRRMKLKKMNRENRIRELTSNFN", "experiment": "PBM; 200 nM protein, PBS", "conditions": "dsDNA, one strand shown", "values": [{"sequence": "ATCGTAAA", "binding signal": "12.7 upbm affinity estimate (log intensity, higher = more binding, comparable within an allelic series)"}, {"sequence": "GTCGTAAA", "binding signal": "13.2 upbm affinity estimate (log intensity, higher = more binding, comparable within an allelic series)"}, {"sequence": "GCTATAAA", "binding signal": "12.2 upbm affinity estimate (log intensity, higher = more binding, comparable within an allelic series)"}, {"sequence": "CTCATAAA", "binding signal": "12.4 upbm affinity estimate (log intensity, higher = more binding, comparable within an allelic series)"}, {"sequence": "ATAAAACA", "binding signal": "12.2 upbm affinity estimate (log intensity, higher = more binding, comparable within an allelic series)"}, {"sequence": "ACAATAAA", "binding signal": "12.3 upbm affinity estimate (log intensity, higher = more binding, comparable within an allelic series)"}, {"sequence": "ACATAAAA", "binding signal": "12.5 upbm affinity estimate (log intensity, higher = more binding, comparable within an allelic series)"}, {"sequence": "ATCATAAA", "binding signal": "12.5 upbm affinity estimate (log intensity, higher = more binding, comparable within an allelic series)"}, {"sequence": "CTATAAAA", "binding signal": "12.4 upbm affinity estimate (log intensity, higher = more binding, comparable within an allelic series)"}, {"sequence": "CTAATAAA", "binding signal": "12.5 upbm affinity estimate (log intensity, higher = more binding, comparable within an allelic series)"}, {"sequence": "GTTTATTA", "binding signal": "12.4 upbm affinity estimate (log intensity, higher = more binding, comparable within an allelic series)"}, {"sequence": "CCCTCACC", "binding signal": "9.97 upbm affinity estimate (log intensity, higher = more binding, comparable within an allelic series)"}, {"sequence": "AATAAAAA", "binding signal": "12.4 upbm affinity estimate (log intensity, higher = more binding, comparable within an allelic series)"}, {"sequence": "ATTTTATG", "binding signal": "12.7 upbm affinity estimate (log intensity, higher = more binding, comparable within an allelic series)"}, {"sequence": "GCCATAAA", "binding signal": "12.4 upbm affinity estimate (log intensity, higher = more binding, comparable within an allelic series)"}, {"sequence": "GTCATAAA", "binding signal": "12.9 upbm affinity estimate (log intensity, higher = more binding, comparable within an allelic series)"}, {"sequence": "ATCGTTAA", "binding signal": "12.4 upbm affinity estimate (log intensity, higher = more binding, comparable within an allelic series)"}]}]}
